Measurements published in PubChem BioAssay AID1159580 (chemical genetic matrix, 2015).
Several values for one entry are separate records, joined by “and”; a condition that tells them apart may be missing. Equal entries are not always repeated. About 2,000 (36%) of roughly 5,500 compounds were called active. Not shown: some 18% with an inconclusive outcome. Rule as the data show it: active = normalized growth mostly below about 0.91 (no sharp cut-off); inconclusive = no clear call, values can overlap the other calls; inactive = mostly above about 0.92. The list shows a part of the results.

Assay: chemical genetic growth profiling, strain panel (AID 1159580);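 also: tested at 20 µM; growth read once vehicle control cultures reached saturation at 30 °C; 1 = growth at the plate median or of vehicle wells; lower values mean less growth of the strain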
Conditions: S. cerevisiae deletion strains, growth OD

Measured: normalized growth

COc1c(O)cc2c(c1O)[C@H]1O[C@H](CO)[C@@H](O)[C@H](O)[C@@H]1OC2=O
inactive: locus YAL021C, strain ccr4, hits give low values 1.03 | locus YAL026C, strain drs2, hits give low values 1.02 | locus YAL030W, strain snc1, hits give low values 1.02 | locus YBL061C, strain skt5, hits give low values 1.03 | locus YBR009C, strain hhf1, hits give low values 1.02 | locus YBR021W, strain FUR4, hits give low values 0.961 | locus YBR023C, strain chs3, hits give low values 1.03 | locus YBR171W, strain sec66, hits give low values 1.02 | locus YBR229C, strain ROT2, hits give low values 0.993 | locus YBR231C, strain swc5, hits give low values 1.02 | locus YBR279W, strain paf1, hits give low values 1.02 | locus YCL011C, strain gbp2, hits give low values 1.02 | locus YCL016C, strain dcc1, hits give low values 1.04 | locus YCL029C, strain bik1, hits give low values 0.998 | locus YCL061C, strain MRC1, hits give low values 1.02 | locus YCL069W, strain vba3, hits give low values 1.02 | locus YCR088W, strain abp1, hits give low values 1.02 | locus YDL005C, strain med2, hits give low values 1.03 | locus YDL035C, strain GPR1, hits give low values 1.02 | locus YDL040C, strain nat1, hits give low values 1.02 | locus YDL074C, strain BRE1, hits give low values 0.992 | locus YDL101C, strain DUN1, hits give low values 0.985 | locus YDL185W, strain tfp1, hits give low values 1.02 | locus YDL192W, strain arf1, hits give low values 0.983 | locus YDR001C, strain nth1, hits give low values 1.02 | locus YDR069C, strain doa4, hits give low values 1.03 | locus YDR101C, strain arx1, hits give low values 1.01 | locus YDR137W, strain rgp1, hits give low values 1.05 | locus YDR150W, strain NUM1, hits give low values 0.98 | locus YDR159W, strain sac3, hits give low values 1 | locus YDR162C, strain NBP2, hits give low values 0.988 | locus YDR195W, strain ref2 1 | locus YDR297W, strain sur2, hits give low values 1.02 | locus YDR318W, strain mcm21, hits give low values 1.01 | locus YDR334W, strain swr1, hits give low values 1.02 | locus YDR335W, strain msn5, hits give low values 1.02 | locus YDR388W, hits give low values 0.996 | locus YDR392W, strain spt3, hits give low values 0.966 | locus YDR502C, strain sam2, hits give low values 1 | locus YEL003W, strain gim4, hits give low values 1.02 | locus YEL037C, strain rad23, hits give low values 1.02 | locus YEL061C, strain CIN8 (second series), hits give low values 1.02 | locus YEL061C, strain CIN8, hits give low values 0.962 | locus YER015W, strain faa2, hits give low values 1.01 | locus YER016W, strain bim1, hits give low values 1.02 | locus YER110C, hits give low values 1.01 | locus YER111C, strain swi4, hits give low values 1.01 | locus YER155C, strain BEM2 (second series), hits give low values 1 | locus YER155C, strain BEM2, hits give low values 0.996 | locus YER167W, strain BCK2, hits give low values 0.973 | locus YFR010W, strain ubp6, hits give low values 1.02 | locus YGL078C, strain dbp3, hits give low values 1.03 | locus YGL086W, strain mad1, hits give low values 0.991 | locus YGL167C, strain pmr1, hits give low values 1.02 | locus YGL173C, strain kem1, hits give low values 1.01 | locus YGL227W, strain vid30, hits give low values 1.02 | locus YGL240W, strain doc1, hits give low values 1.01 | locus YGL248W, strain PDE1, hits give low values 1 | locus YGL253W, strain hxk2, hits give low values 1.02 | locus YGR135W, strain pre9, hits give low values 0.995 | locus YGR252W, strain gcn5, hits give low values 0.991 | locus YHR013C, strain ard1, hits give low values 1.02 | locus YHR027C, strain rpn1, hits give low values 1.01 | locus YHR030C, strain SLT2, hits give low values 1.01 and 0.959 | locus YHR079C, strain IRE1 (second series), hits give low values 1.01 | locus YHR079C, strain IRE1, hits give low values 0.987 | locus YHR094C, strain hxt1, hits give low values 0.996 | locus YHR129C, strain ARP1, hits give low values 0.988 | locus YHR142W, strain chs7, hits give low values 1.05 | locus YHR200W, strain rpn10, hits give low values 1 | locus YIL066C, strain RNR3, hits give low values 0.986 | locus YIL073C, strain SPO22, hits give low values 1.05 | locus YIL125W, strain kgd1, hits give low values 1.01 | locus YIR030C, strain dcg1, hits give low values 1 | locus YJL092W, strain hpr5, hits give low values 1.02 | locus YJL095W, strain BCK1 (second series), hits give low values 1.03 | locus YJL095W, strain BCK1, hits give low values 0.811 and 0.98 | locus YJL115W, strain asf1, hits give low values 1.01 | locus YJL129C, strain trk1, hits give low values 1.04 | locus YJL134W, strain LCB3, hits give low values 0.998 | locus YJL154C, strain vps35, hits give low values 1.01 | locus YJL164C, strain tpk1, hits give low values 1.02 | locus YJL166W, strain qcr8, hits give low values 1.03 | locus YJL168C, strain set2, hits give low values 1 | locus YJL187C, strain SWE1 (second series), hits give low values 0.969 | locus YJL187C, strain SWE1, hits give low values 1.03 | locus YJR043C, strain POL32, hits give low values 0.997 | locus YJR066W, strain TOR1, hits give low values 0.934 | locus YJR075W, strain HOC1, hits give low values 1
